# Reference: paper PMC7862700, “An all-to-all approach to the identification of sequence-specific readers for epigenetic DNA modifications on cytosine”
# Tests used:
# Assay in all cases: DAPPL (digital affinity profiling via proximity ligation, sequencing); 10 mM Tris-HCl pH 7.5, 50 mM NaCl, 1 mM DTT, 4% glycerol, room temperature, 30 min; GST-TFs on glutathione beads, 16-mer random dsDNA library, 0.1% formaldehyde crosslink after washing; high values mean tight binding
# [1] = target: T1, FEV (Homo sapiens, UniProt Q99581 1-238); conditions: protein: recombinant; tags: N-terminal GST; dsDNA, one strand shown
# T1 sequence: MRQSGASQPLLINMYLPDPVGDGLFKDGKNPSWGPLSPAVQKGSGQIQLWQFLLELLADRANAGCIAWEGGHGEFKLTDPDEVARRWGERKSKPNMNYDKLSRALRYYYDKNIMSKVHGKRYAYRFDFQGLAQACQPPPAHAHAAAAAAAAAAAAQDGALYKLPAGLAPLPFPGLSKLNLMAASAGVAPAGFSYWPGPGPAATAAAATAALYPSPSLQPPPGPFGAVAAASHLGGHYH
# Summary of the method: (§1)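 Binding signal is each hexamer's read frequency for a factor divided by its frequency in the tag-only sample. The factors were GST-fused human transcription factors from yeast, captured on glutathione beads, DNA-barcoded and pooled with that sample. Pools were incubated with 200 nmole of a random double-stranded 16-mer DNA library in Tris/NaCl/DTT/glycerol buffer at room temperature for 30 min, then washed, crosslinked with 0.1% formaldehyde, proximity-ligated with BsaI/T4 ligase (1 h, 37 °C), PCR-amplified and sequenced on an Illumina NextSeq500.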
# [2] = target: ETV5 (Homo sapiens, UniProt P41161 1-510); conditions: protein: recombinant; tags: N-terminal GST; dsDNA, one strand shown
# Summary of the method: as §1
# [3] = target: HSF1 (Homo sapiens, UniProt Q00613 1-529); conditions: protein: recombinant; tags: N-terminal GST; chain copies: 3; dsDNA, one strand shown
# Summary of the method: as §1
# [4] = target: T2, SPIC (Homo sapiens, UniProt Q8N5J4 1-248); conditions: protein: recombinant; tags: N-terminal GST; dsDNA, one strand shown
# T2 sequence: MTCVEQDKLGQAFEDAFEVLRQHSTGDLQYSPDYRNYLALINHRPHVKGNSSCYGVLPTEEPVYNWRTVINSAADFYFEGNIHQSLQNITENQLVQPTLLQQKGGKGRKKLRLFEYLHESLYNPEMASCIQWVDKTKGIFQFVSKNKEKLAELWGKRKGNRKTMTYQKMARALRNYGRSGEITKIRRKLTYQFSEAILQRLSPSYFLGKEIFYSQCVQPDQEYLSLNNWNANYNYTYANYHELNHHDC
# Summary of the method: as §1
# [5] = target: ELF4 (Homo sapiens, UniProt Q99607 1-663); conditions: protein: recombinant; tags: N-terminal GST; dsDNA, one strand shown
# Summary of the method: as §1
# [6] = target: T3, ELK4 (Homo sapiens, UniProt P28324-2 1-405); conditions: protein: recombinant; tags: N-terminal GST; dsDNA, one strand shown
# T3 sequence: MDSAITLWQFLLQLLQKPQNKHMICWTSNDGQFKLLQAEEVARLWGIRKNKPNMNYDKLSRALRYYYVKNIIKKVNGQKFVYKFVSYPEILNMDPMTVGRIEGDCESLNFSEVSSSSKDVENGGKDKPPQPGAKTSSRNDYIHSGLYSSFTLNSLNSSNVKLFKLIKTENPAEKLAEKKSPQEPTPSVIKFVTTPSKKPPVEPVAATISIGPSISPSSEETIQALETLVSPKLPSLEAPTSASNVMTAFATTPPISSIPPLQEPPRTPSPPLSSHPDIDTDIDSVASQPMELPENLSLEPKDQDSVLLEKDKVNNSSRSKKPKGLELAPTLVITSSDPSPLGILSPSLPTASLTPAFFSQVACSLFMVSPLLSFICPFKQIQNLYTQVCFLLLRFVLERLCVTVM
# Summary of the method: as §1
# [7] = target: T4, ETV2 (Homo sapiens, UniProt O00321 1-342); conditions: protein: recombinant; tags: N-terminal GST; dsDNA, one strand shown
# T4 sequence: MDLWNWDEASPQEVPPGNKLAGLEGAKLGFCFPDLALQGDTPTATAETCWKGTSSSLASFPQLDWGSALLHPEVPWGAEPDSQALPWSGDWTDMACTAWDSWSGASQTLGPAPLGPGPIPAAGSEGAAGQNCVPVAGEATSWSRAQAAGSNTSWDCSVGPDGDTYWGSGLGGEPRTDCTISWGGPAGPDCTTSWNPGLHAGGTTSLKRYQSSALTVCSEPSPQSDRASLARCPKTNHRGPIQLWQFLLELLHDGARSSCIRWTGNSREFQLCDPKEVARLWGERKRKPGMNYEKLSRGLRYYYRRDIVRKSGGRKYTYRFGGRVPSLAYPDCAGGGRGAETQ
# Summary of the method: as §1
# [8] = target: T5, ELF3 (Homo sapiens, UniProt P78545 1-371); conditions: protein: recombinant; tags: N-terminal GST; dsDNA, one strand shown
# T5 sequence: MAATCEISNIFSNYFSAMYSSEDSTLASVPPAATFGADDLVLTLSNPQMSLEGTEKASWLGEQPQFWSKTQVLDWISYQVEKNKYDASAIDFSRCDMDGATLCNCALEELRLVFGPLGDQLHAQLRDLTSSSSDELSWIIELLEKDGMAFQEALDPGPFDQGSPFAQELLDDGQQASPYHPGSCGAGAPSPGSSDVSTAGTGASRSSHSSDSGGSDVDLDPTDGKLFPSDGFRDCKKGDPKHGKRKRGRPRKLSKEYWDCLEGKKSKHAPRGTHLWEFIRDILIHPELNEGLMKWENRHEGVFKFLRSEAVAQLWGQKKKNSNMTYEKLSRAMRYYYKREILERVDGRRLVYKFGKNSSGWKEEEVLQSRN
# Summary of the method: as §1
# [9] = target: CRX (Homo sapiens, UniProt O43186 1-299); conditions: protein: recombinant; tags: N-terminal GST; dsDNA, one strand shown
# Summary of the method: as §1
# [10] = target: ETV1 (Homo sapiens, UniProt P50549 1-477); conditions: protein: recombinant; tags: N-terminal GST; dsDNA, one strand shown
# Summary of the method: as §1
# [11] = target: T6, ERF (Homo sapiens, UniProt P50548 1-548); conditions: protein: recombinant; tags: N-terminal GST; dsDNA, one strand shown
# T6 sequence: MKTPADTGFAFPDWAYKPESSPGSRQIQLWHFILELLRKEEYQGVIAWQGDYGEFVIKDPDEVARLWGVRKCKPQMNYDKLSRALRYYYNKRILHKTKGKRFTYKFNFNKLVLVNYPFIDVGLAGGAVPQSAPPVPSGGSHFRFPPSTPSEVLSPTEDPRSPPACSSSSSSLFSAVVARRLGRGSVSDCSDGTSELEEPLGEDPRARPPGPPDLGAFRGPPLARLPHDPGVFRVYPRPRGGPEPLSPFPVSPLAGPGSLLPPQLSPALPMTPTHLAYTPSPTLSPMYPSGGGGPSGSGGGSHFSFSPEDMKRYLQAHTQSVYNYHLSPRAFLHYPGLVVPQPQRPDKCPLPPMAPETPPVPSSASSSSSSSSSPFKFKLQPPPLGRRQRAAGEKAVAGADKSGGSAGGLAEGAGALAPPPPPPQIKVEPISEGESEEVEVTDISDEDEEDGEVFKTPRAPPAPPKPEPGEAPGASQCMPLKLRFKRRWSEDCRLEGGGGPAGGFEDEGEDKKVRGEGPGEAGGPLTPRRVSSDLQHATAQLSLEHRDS
# Summary of the method: as §1
# [12] = target: T7, ETV3L (Homo sapiens, UniProt Q6ZN32 1-361); conditions: protein: recombinant; tags: N-terminal GST; dsDNA, one strand shown
# T7 sequence: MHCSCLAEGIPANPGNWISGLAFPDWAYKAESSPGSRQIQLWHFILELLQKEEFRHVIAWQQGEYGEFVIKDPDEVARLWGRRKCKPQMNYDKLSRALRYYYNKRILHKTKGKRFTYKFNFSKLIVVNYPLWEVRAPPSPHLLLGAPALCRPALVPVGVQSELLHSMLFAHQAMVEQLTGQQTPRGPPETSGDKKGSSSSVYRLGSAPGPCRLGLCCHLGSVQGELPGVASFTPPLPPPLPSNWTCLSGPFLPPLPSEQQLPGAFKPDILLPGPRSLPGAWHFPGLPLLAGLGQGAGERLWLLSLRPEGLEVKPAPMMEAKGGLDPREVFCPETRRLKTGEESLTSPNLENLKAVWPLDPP
# Summary of the method: as §1
# [13] = target: T8, ETS2 (Homo sapiens, UniProt P15036 1-469); conditions: protein: recombinant; tags: N-terminal GST; dsDNA, one strand shown
# T8 sequence: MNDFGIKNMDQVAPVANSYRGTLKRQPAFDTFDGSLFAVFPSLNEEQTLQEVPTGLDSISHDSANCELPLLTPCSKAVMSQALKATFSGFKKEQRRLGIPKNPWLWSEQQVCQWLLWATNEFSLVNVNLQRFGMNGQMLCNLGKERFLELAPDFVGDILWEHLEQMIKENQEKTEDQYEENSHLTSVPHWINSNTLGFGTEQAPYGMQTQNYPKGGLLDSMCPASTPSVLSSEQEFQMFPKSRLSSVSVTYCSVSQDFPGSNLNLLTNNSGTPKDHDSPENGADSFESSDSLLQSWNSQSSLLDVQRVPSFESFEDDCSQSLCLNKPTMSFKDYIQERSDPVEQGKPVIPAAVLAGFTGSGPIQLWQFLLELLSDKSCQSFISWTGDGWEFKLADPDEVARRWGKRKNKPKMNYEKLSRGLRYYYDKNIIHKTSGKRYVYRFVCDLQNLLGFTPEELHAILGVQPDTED
# Summary of the method: as §1
# [14] = target: T9, SPDEF (Homo sapiens, UniProt O95238 1-335); conditions: protein: recombinant; tags: N-terminal GST; dsDNA, one strand shown
# T9 sequence: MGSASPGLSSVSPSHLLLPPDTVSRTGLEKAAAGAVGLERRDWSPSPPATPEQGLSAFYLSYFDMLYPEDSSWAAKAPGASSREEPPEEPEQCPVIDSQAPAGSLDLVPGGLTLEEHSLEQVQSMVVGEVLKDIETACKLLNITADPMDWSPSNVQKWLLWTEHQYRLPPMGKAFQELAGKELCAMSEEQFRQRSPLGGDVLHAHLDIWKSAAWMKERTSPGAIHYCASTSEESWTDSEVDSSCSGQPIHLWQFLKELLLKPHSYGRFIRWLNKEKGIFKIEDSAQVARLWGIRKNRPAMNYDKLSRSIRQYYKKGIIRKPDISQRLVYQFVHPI
# Summary of the method: as §1
# [15] = target: T10, ETV7 (Homo sapiens, UniProt Q9Y603 1-341); conditions: protein: recombinant; tags: N-terminal GST; dsDNA, one strand shown
# T10 sequence: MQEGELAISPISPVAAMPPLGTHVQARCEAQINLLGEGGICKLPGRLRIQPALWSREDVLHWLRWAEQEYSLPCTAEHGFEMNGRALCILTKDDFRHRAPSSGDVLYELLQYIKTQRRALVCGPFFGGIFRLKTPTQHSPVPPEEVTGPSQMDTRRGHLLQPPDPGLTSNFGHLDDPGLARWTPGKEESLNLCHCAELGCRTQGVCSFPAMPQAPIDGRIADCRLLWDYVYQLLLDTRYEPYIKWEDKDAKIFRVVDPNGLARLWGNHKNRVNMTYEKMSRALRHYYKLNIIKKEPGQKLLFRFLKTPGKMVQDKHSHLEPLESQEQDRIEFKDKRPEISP
# Summary of the method: as §1
# [16] = target: T11, ELF5 (Homo sapiens, UniProt Q9UKW6-2 1-255); conditions: protein: recombinant; tags: N-terminal GST; dsDNA, one strand shown
# T11 sequence: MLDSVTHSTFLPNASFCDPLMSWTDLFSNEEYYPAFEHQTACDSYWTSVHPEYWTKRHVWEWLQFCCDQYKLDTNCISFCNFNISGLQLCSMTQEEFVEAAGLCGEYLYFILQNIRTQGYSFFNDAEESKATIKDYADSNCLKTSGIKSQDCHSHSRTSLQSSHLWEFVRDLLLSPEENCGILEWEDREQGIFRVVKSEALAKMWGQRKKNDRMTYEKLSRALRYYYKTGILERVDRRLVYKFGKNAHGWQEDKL
# Summary of the method: as §1
# [17] = target: T12, ETV3 (Homo sapiens, UniProt P41162-2 1-143); conditions: protein: recombinant; tags: N-terminal GST; dsDNA, one strand shown
# T12 sequence: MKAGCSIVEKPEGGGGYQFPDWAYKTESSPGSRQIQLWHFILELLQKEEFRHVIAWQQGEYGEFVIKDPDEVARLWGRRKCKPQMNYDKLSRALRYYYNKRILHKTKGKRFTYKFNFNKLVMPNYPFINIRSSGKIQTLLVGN
# Summary of the method: as §1
# [18] = target: ETV6 (Homo sapiens, UniProt P41212 1-452); conditions: protein: recombinant; tags: N-terminal GST; dsDNA, one strand shown
# Summary of the method: as §1
# Sequence of ETV6 (P41212 whole entry): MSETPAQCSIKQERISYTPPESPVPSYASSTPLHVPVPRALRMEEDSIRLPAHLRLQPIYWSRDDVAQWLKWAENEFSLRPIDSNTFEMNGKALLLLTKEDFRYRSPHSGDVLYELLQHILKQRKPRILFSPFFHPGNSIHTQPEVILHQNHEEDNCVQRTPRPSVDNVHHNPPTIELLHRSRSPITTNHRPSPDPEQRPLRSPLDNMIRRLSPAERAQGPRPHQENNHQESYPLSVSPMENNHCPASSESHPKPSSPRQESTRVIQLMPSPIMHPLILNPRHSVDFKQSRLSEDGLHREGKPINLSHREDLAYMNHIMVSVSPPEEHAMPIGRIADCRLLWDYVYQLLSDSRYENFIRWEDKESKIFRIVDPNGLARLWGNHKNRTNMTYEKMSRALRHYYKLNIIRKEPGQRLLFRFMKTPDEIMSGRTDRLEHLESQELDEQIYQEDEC
# Sequence of ELF4 (Q99607 whole entry): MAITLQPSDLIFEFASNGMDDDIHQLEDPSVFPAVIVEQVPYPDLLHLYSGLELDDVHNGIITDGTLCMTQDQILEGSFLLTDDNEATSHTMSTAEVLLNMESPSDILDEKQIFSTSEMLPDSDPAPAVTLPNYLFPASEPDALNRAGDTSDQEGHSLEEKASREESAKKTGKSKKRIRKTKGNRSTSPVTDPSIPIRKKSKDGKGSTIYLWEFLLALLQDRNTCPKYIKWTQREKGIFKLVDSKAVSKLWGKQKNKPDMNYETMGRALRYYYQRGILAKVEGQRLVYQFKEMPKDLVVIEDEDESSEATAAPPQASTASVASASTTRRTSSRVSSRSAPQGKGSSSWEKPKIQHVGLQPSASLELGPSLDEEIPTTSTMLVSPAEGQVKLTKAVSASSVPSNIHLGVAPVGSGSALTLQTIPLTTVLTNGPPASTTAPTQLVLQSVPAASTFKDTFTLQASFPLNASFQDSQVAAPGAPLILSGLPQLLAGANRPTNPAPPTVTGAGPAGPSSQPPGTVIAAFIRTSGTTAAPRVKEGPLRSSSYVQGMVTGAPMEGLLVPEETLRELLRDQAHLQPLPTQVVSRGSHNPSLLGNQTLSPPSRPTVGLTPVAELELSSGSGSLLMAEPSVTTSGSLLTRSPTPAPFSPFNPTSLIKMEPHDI
# Sequence of HSF1 (Q00613 whole entry): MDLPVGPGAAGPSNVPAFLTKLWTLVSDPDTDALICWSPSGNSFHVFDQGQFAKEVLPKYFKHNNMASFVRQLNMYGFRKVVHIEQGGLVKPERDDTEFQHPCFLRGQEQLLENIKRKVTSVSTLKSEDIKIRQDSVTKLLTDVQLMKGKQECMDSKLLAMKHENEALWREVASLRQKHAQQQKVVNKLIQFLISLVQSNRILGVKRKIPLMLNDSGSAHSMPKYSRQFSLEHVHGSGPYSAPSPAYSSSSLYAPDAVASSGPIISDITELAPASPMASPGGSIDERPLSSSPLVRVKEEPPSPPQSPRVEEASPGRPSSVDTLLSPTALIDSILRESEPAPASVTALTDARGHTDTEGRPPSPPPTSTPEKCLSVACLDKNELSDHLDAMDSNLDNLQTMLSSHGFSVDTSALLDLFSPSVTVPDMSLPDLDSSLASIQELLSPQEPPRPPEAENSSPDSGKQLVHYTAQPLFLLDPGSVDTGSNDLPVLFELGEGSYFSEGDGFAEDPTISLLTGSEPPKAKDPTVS
# Sequence of ETV1 (P50549 whole entry): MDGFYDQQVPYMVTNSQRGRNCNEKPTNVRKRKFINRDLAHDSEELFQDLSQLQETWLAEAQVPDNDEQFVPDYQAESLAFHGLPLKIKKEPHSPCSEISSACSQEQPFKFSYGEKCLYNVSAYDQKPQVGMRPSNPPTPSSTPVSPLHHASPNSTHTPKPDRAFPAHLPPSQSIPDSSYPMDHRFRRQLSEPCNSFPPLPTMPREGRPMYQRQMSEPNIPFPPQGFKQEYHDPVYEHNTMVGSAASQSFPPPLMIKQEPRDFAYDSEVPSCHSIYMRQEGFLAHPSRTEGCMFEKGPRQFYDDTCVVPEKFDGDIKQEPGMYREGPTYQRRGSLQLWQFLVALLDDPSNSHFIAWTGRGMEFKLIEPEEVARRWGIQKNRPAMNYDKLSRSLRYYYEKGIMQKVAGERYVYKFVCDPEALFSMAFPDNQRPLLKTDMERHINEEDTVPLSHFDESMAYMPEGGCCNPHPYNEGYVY
# Sequence of CRX (O43186 whole entry): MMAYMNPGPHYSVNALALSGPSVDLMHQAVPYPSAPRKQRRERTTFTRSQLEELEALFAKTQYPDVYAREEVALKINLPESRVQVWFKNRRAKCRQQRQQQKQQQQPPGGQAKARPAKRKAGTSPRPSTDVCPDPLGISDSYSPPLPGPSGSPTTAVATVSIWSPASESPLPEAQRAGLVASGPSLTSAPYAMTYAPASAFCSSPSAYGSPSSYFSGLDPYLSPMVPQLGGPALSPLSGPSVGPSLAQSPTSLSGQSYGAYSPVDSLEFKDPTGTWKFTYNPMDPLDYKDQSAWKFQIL
# Sequence of ETV5 (P41161 whole entry): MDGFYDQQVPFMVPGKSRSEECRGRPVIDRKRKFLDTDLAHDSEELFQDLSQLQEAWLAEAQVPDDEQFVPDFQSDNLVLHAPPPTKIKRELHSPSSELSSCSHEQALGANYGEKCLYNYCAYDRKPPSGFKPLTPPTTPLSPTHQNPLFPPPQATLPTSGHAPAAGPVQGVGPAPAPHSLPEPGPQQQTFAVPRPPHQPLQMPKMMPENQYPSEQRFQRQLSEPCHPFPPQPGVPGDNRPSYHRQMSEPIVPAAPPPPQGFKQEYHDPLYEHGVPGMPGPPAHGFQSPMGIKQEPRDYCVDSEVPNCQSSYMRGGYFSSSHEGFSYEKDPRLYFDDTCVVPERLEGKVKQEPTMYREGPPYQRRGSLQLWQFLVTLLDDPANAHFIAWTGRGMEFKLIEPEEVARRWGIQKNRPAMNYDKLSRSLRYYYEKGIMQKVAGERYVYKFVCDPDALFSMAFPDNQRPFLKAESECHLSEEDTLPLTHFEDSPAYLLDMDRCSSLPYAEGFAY
sequence,measurement,setting,value
TTTTCC,binding signal,[1],"1.74 fold enrichment (6-mer frequency, TF over GST control)"
same,binding signal,[2],"1.92 fold enrichment (6-mer frequency, TF over GST control)"
same,binding signal,[3],"1.73 fold enrichment (6-mer frequency, TF over GST control)"
same,binding signal,[4],"1.72 fold enrichment (6-mer frequency, TF over GST control)"
same,binding signal,[5],"1.84 fold enrichment (6-mer frequency, TF over GST control)"
same,binding signal,[6],"1.62 fold enrichment (6-mer frequency, TF over GST control)"
same,binding signal,[7],"1.88 fold enrichment (6-mer frequency, TF over GST control)"
same,binding signal,[8],"1.89 fold enrichment (6-mer frequency, TF over GST control)"
same,binding signal,[9],"1.44 fold enrichment (6-mer frequency, TF over GST control)"
same,binding signal,[10],"1.65 fold enrichment (6-mer frequency, TF over GST control)"
same,binding signal,[11],"1.65 fold enrichment (6-mer frequency, TF over GST control)"
same,binding signal,[12],"1.71 fold enrichment (6-mer frequency, TF over GST control)"
same,binding signal,[13],"1.69 fold enrichment (6-mer frequency, TF over GST control)"
same,binding signal,[14],"1.67 fold enrichment (6-mer frequency, TF over GST control)"
same,binding signal,[15],"1.78 fold enrichment (6-mer frequency, TF over GST control)"
same,binding signal,[16],"2.37 fold enrichment (6-mer frequency, TF over GST control)"
same,binding signal,[17],"1.82 fold enrichment (6-mer frequency, TF over GST control)"
same,binding signal,[18],"2.08 fold enrichment (6-mer frequency, TF over GST control)"
